# The sample as a whole holds a higher share of hits than the screen did.
# ID4 binder = ID4 (human) binding. AID 624137. calls only. small molecule microarray, Flag-ID4 binding, fluorescence F/B. hit rate 1.2% among 31,000. P47928; call rule not given here;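 also: a binder raises fluorescence above local background on the spot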
# Target sequence (P47928 whole entry, looked up): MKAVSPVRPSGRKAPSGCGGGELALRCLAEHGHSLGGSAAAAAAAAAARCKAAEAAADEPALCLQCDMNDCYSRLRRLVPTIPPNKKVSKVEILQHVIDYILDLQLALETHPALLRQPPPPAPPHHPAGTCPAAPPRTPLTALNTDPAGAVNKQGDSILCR
# Numbers without * were called inactive; i = inactive; + = active, no number.
SMILES,ID4 binder
CCc1ccccc1OCC(=O)Nc1sc2c(c1C(N)=O)CCCC2,i
CC(C)NC(=O)N(C)C[C@@H]1Oc2cc(-c3ccccc3)ccc2S(=O)(=O)N([C@@H](C)CO)C[C@@H]1C,i
CC(=O)Nc1ccc(OCC(O)CNC(C)C)cc1 (stereo not given),+
COc1ccc(OC)c(S(=O)(=O)N2CCC(C(=O)Nc3c(C)cc(C)cc3C)CC2)c1,i
Nc1ccc2nc(SCC(=O)Nc3ccc(Oc4ccccc4)cc3)sc2c1,i
Cn1c(=O)c2c(nc(NCCN)n2C)n(C)c1=O,i
COC(=O)c1sccc1S(=O)(=O)Nc1ccc(-c2cn3c(n2)SCC3)cc1,i
C=CCNc1oc(CC(C)C)nc1C#N,i
O=C(NCc1ccc(F)cc1)[C@@H]1C[C@@H]2C(=O)N3CCC[C@H]3C(=O)N2[C@@H]1c1ccc(O)cc1,i
COCCOC(=O)N1C(=O)[C@@]2(c3cc(C#Cc4ccc(OC)cc4)ccc31)[C@H](C(=O)N1CCc3cc(OC)c(OC)cc3C1)[C@H]1C(=O)O[C@H](c3ccccc3)[C@H](c3ccccc3)N1[C@@H]2c1ccccc1OCCO,+
O=C(CSc1nc2ccccc2c(=O)n1-c1ccccc1)Nc1cccc([N+](=O)[O-])c1,i
COc1ccccc1N1CCN(C(=O)CN(c2cc(Cl)ccc2OC)S(C)(=O)=O)CC1,i
Cc1cccc(NC(=O)CSc2nc(-c3ccccc3)c(-c3ccccc3)[nH]2)c1C,i
Cc1cccnc1NCC(O)COc1ccccc1 (stereo not given),+
CNC[C@H]1Oc2ccc(NC(=O)Nc3ccc4c(c3)OCO4)cc2CC(=O)N([C@H](C)CO)C[C@@H]1C,i
Cc1noc(C)c1S(=O)(=O)N(C)C[C@@H]1OCCCC[C@@H](C)Oc2ccc(NC(=O)CCCN(C)C)cc2C(=O)N([C@H](C)CO)C[C@@H]1C,i
Cc1ccc(-c2noc(CN(C(=O)c3ccc([N+](=O)[O-])cc3)C(C)C)n2)cc1,i
COc1ccc(CCNC(=O)c2ccc(-c3cccc(C(F)(F)F)c3)o2)cc1OC,i
COc1ccccc1CNc1cc(-c2nn3c(C)nnc3s2)ccc1C,i
CSc1ccccc1NC(=O)CN(c1cc(C(F)(F)F)ccc1Cl)S(C)(=O)=O,i
C[C@H](CO)N1C[C@H](C)[C@@H](CN(C)S(=O)(=O)c2ccc(Cl)cc2)Oc2ccc(NC(=O)NC3CCCCC3)cc2C1=O,+
O=C(Nc1cnn(Cc2ccc(Cl)cc2Cl)c1)C1CC(c2cccc(Br)c2)=NO1 (stereo not given),i
CC(C)(C)c1ccc(-c2ncon2)cc1Cn1nnc(-c2cccc(C(F)(F)F)c2)n1,i
Cc1cc(C)nc(SCC(=O)Nc2nonc2N)n1,i
NCCCCCCNC(=O)[C@@H]1C[C@@H]2C(=O)N[C@@H](Cc3ccccc3)C(=O)N2[C@@H]1c1ccc(O)cc1,+
SMILES,ID4 binder
CCOc1ccc(-c2nc(C#N)c(NCCCN(CC)CC)o2)cc1,i
COc1ccc(NC(=O)CN2CCN(S(=O)(=O)c3ccccc3)CC2)cc1,i
CC(NS(=O)(=O)c1ccccc1)C(=O)Nc1ccccc1Sc1ccccc1 (stereo not given),i
Cc1ccc(NC(=O)CSc2n[nH]c(N)n2)cc1Cl,i
C/C=C/c1ccc2c(c1)O[C@H](CN(C)Cc1ccccc1)[C@@H](C)CN([C@H](C)CO)S2(=O)=O,i
COc1ccc(NC(=O)N(C)C[C@H]2Oc3cc(-c4cccc(C(=O)N(C)C)c4)ccc3S(=O)(=O)N([C@@H](C)CO)C[C@@H]2C)cc1,i
CNC[C@H]1Oc2ccc(NC(=O)Nc3c(C)noc3C)cc2CC(=O)N([C@@H](C)CO)C[C@H]1C,i
Cc1ccc(NS(=O)(=O)c2cc(C(=O)Nc3ccccc3C(=O)N3CCCC3)ccc2C)c(C)c1,i
O=C(Cn1cnc2scc(-c3cccc([N+](=O)[O-])c3)c2c1=O)Nc1cccc(C(F)(F)F)c1,i
Cc1cc(C)n(CC(O)COc2ccc(C(=O)c3ccc(Cl)cc3)cc2)n1 (stereo not given),i
CNC(=O)CCc1nc(-c2ccc(Cl)cc2)no1,i
Fc1cccc(Cl)c1CN1CCN(CCCNc2ncnc3scc(-c4ccccc4)c23)CC1,i
CC(C)OC(=O)CSc1nc2c(c(-c3ccccc3)c1C#N)CCC2,i
O=C(CCCC(=O)Nc1ccccc1)Nc1ccccc1,i
CNC[C@H]1Oc2ccc(NC(=O)Nc3ccc4c(c3)OCO4)cc2C(=O)N([C@@H](C)CO)C[C@@H]1C,i
CNC[C@@H]1Oc2ccc(NC(=O)Nc3ccc4c(c3)OCO4)cc2C(=O)N([C@H](C)CO)C[C@H]1C,+
Cc1noc(C)c1NC(=O)N(C)C[C@H]1Oc2ccc(NC(=O)Nc3ccc(F)cc3)cc2CC(=O)N([C@H](C)CO)C[C@H]1C,+
C[C@@H]1CN([C@@H](C)CO)C(=O)c2cc(NS(=O)(=O)c3ccccc3)ccc2O[C@@H](C)CCCCO[C@H]1CN(C)C(=O)c1ccncc1,i
Cc1cc(C)c(S(=O)(=O)N(C)CC(=O)Nc2cccc(C)c2C)c(C)c1,i
COc1cc(-c2nc3sc4c(c3c(=O)[nH]2)CCCC4)cc(Br)c1OCC(=O)O,+
NC(=O)c1c(NC(=O)C(Cc2ccccc2)N2C(=O)c3ccccc3C2=O)sc2c1CCCC2 (stereo not given),+
COc1ccc(CN(C)C[C@@H]2Oc3ccc(NC(=O)Cc4cn(C)c5ccccc45)cc3CC(=O)N([C@@H](C)CO)C[C@H]2C)cc1,+
COc1cc(OC)c(-c2nc(-c3ccccc3)c(-c3cccs3)[nH]2)cc1OC,i
NNC(=O)CCn1c(-c2ccccc2)c(-c2ccccc2)c2ccccc21,i
Cc1occc1-c1nnc(SCC(=O)Nc2ccccc2[N+](=O)[O-])n1-c1ccccc1,i
SMILES,ID4 binder
COC(=O)c1cccc(NC(=O)COc2ccc(I)cc2)c1,i
COc1c(Cl)cc(C(=O)Nc2ccc(S(=O)(=O)Nc3cc(C)nc(C)n3)cc2)cc1Cl,i
Cc1ccc(S(=O)(=O)N(C)CC(=O)Nc2ccccc2Br)cc1,i
CSc1nc2n(n1)C(=O)CC(C)(C)N2,i
CNC[C@@H]1Oc2ccc(NC(=O)Cc3cn(C)c4ccccc34)cc2CC(=O)N([C@H](C)CO)C[C@H]1C,i
CNC[C@H]1Oc2ccc(NC(=O)Cc3cn(C)c4ccccc34)cc2CC(=O)N([C@@H](C)CO)C[C@@H]1C,i
O=S1(=O)NC(=NCCCCO)c2ccccc21,i

# Screens from PubChem BioAssay.
